# Experimental data: the supplement of paper PMC10981050
# “And” between values parts separate entries of the source, which are not always exact repeats. Identical values can stand only once. Counter-ions that a name gives are not always drawn.
# Columns and labels:
# Assay in all cases: cell viability relative to vehicle control; higher = less cytotoxic
# Settings in all cases: 10 µM
# K562 = tested on: K562
# In short: (§1)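 After removal of identity-inconsistent compounds, the Selleck bioactive, kinase and epigenetic probe libraries were screened on CRISPR-edited mutant clones and isogenic wild-type clones of four leukaemia lines. Plates were 384-well, each well holding 2000 cells in 50 µL medium and receiving a single 10 µM acoustically dispensed dose. CellTiter-Glo luminescence was read 48 h later, after the supernatant was taken off. Genedata Screener was used to express viability as percent of the on-plate vehicle control.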
# MARIMO = tested on: MARIMO
# In short: as §1
# MOLM14 = tested on: MOLM14
# In short: as §1
# OCI-AML2 = tested on: OCI-AML2
# In short: as §1
SMILES,cell viability (K562; SRSF2 genotype: SRSF2 P95H/wt),cell viability (K562; SRSF2 genotype: SRSF2 wt/wt) [%],cell viability (MARIMO; SRSF2 genotype: SRSF2 P95H/wt) [%],cell viability (MARIMO; SRSF2 genotype: SRSF2 wt/wt) [%],cell viability (MOLM14; SRSF2 genotype: SRSF2 P95H/wt) [%],cell viability (MOLM14; SRSF2 genotype: SRSF2 wt/wt) [%],cell viability (OCI-AML2; SRSF2 genotype: P95H/wt) [%],cell viability (OCI-AML2; SRSF2 genotype: wt/wt) [%]
CCCCCc1cc(O)cc(O)c1 [Olivetol],102% and 99.9%,110,87.2,96.8,101,107,111,112
CN1CCCCC1Cn1cc(C(=O)c2cc([N+](=O)[O-])ccc2I)c2ccccc21 (stereo not given),83.1% and 88.8%,87.2,84.2,103,3.13,2.06,76.2,65.5
O=C(C[S+]([O-])C(c1ccccc1)c1ccccc1)NO (stereo not given) [Adrafinil],95.6% and 94.3%,103,92.9,96.4,95.3,102,91.8,110
CCCCC(C#N)(Cn1cncn1)c1ccc(Cl)cc1 (stereo not given) [Myclobutanil],105% and 99.5%,100,97,109,93.9,108,92.3,98.1
COc1cc2c(cc1O)C[C@H]1c3c(cc(O)c(OC)c3-2)CCN1C [Boldine],99.6% and 100%,99,94.1,88.6,96.5,101,95.3,91
CCc1c(C(=O)C(N)=O)c2c(OCC(=O)O)cccc2n1Cc1ccccc1,93.5% and 89.8%,88.8,82.6,92,93.1,95.2,84,90.6
CC(C)=CCCC(C(=O)O)C1CCC2(C)C3=C(CCC12C)C1(C)CCC(=O)C(C)(C)C1CC3 (stereo not drawn) [Beta-Elemonic],96% and 89.7%,87.7,92.7,99,88.8,93.1,100,101
C=C[C@@H]1C2=CCOC(=O)C2=CO[C@H]1O[C@@H]1O[C@H](CO)[C@@H](O)[C@H](O)[C@H]1O [Gentiopicroside],97.2% and 95.7%,96.3,94.5,99,98.5,104,94,108
C[C@H]1CC[C@@H]2N(C1)C[C@H]1[C@@H]3C[C@H]4[C@@H](C[C@H](O)[C@H]5C[C@@H](O)CC[C@@]54C)[C@@H]3CC[C@@H]1[C@]2(C)O [Peimine],110% and 102%,95.8,97.3,104,104,98.6,99.6,106
COC1=C[C@@H]2[C@@H]3Cc4ccc(OC)c(O)c4[C@]2(CCN3C)CC1=O [Sinomenine hydrochloride],104% and 105%,97.9,102,101,98.5,101,103,109
CN1CCN(c2nc3ccccc3nc2Cl)CC1,96.3% and 106%,98.8,93.1,103,105,109,107,102
CNCC(O)c1ccc(O)cc1 (stereo not given) [Synephrine (Oxedrine)],106% and 102%,94.5,103,98.5,97.4,101,98.4,106
CC(C)C1=CC(=O)[C@@](C)(C2[C@H](O)C[C@@]3(C)[C@@H]4CC=C5[C@@H](CC[C@@H](OC6OCC(O)C(O)C6OC6OC(C)C(O)C(O)C6O)C5(C)C)[C@]4(C)C(=O)C[C@]23C)O1 (stereo not given in full) [Picfeltarraenin IA],95.9% and 96.6%,89.6,92.2,92.5,89.7,93.2,94.3,101
C=C[C@@]12CN(C)[C@H]3C[C@]14C(=Nc1ccccc14)[C@@H]1C[C@@H]2[C@@H]3CO1 [Koumine],99.2% and 99.1%,98.6,102,102,104,96.2,101,101
O=C([O-])C(Cl)Cl.[Na+] [Sodium dichloroacetate (DCA)],96.5% and 94.6%,97.6,96.1,104,95.3,99,96.7,101
CC(=O)OC1CN2CCC1CC2 (stereo not given) [Aceclidine HCl],99.8% and 104%,100,104,112,104,106,102,105
Nc1nc(N)nc(N)n1 [Melamine],93% and 95.7%,90,94.3,99,90.1,94.4,95.2,97.8
COc1ccc(C=O)cc1O [Isovanillin],105% and 103%,103,108,108,106,101,104,98.2
C[C@H]1CC[C@]2(NC1)O[C@H]1C[C@H]3[C@@H]4CC[C@H]5C[C@@H](O)CC[C@]5(C)[C@H]4CC[C@]3(C)[C@H]1[C@@H]2C [Tomatidine],92.3% and 92%,90.7,86.8,94.8,90.7,93.3,96.5,93.5
"C/C(=C\c1csc(C)n1)[C@@H]1C[C@@H]2O[C@]2(C)CCC[C@H](C)[C@H](O)[C@@H](C)C(=O)C(C)(C)[C@@H](O)CC(=O)O1 [Patupilone (EPO906, Epothilone B)]",29% and 37%,39.4,7.88,6.51,8.36,2.95,6.03,11.7

SMILES,cell viability (K562; SRSF2 genotype: SRSF2 P95H/wt),cell viability (K562; SRSF2 genotype: SRSF2 wt/wt) [%],cell viability (MARIMO; SRSF2 genotype: SRSF2 P95H/wt) [%],cell viability (MARIMO; SRSF2 genotype: SRSF2 wt/wt) [%],cell viability (MOLM14; SRSF2 genotype: SRSF2 P95H/wt) [%],cell viability (MOLM14; SRSF2 genotype: SRSF2 wt/wt) [%],cell viability (OCI-AML2; SRSF2 genotype: P95H/wt) [%],cell viability (OCI-AML2; SRSF2 genotype: wt/wt) [%]
NC(=O)CN1CCCC1=O [Piracetam],96.1% and 103%,98.7,102,102,99.6,105,103,112
COc1cc([C@@H]2c3cc4c(cc3[C@H](O)[C@H]3COC(=O)[C@H]23)OCO4)cc(OC)c1O [4'-Demethylpodophyllotoxin],15.8% and 34.9%,35.7,8.03,7.56,0.85,0.99,1.45,3.83
C[C@]12CC[C@H](O)CC1=CC[C@@H]1[C@@H]2CC[C@]2(C)C(=O)CC[C@@H]12 [Dehydroepiandrosterone (DHEA)],89.1% and 108%,102,98.1,101,108,103,110,93.2
O=C(O)CNC(=O)C1C(=O)N(C2CCCCC2)C(=O)N(C2CCCCC2)C1=O,93.8% and 88.7%,83.9,86.5,101,83.8,94.1,98.8,98.5
CC(=O)O[C@H]1[C@H]2[C@@H](OC(=O)Cc3ccccc3)[C@@H](C)C[C@]2(OC(C)=O)C(=O)/C(C)=C/[C@@H]2[C@H](CC[C@@]13CO3)C2(C)C [Euphorbiasteroid],63.8% and 85.5%,84.1,111,27.6,46.1,30.6,27.2,22.4
NCC(=O)O.[C-]#[O+].[C-]#[O+].[C-]#[O+].[Cl][Ru],104% and 93.3%,96.2,88.5,99.2,88.6,90.8,91.9,114
COC1=CC23CCN(C)C(Cc4ccc(OC)c(O)c42)C3=CC1=O (stereo not given) [Sinoacutine],110% and 102%,101,103,101,108,103,101,104
C[C@H]1CCC/C=C/[C@@H]2C[C@H](O)C[C@H]2[C@H](O)/C=C/C(=O)O1 [Brefeldin A],19% and 24.5%,24.1,9.22,6.8,6.71,4.1,4.83,18.7
O=C(CC1NCCCC1O)Cn1cnc2cc(Br)c(Cl)cc2c1=O (stereo not given) [Halofuginone],6.09% and 15.2%,11,8.89,3.03,0.77,0.52,0.78,5.46
c1cc2c(cc1[C@H]1OC[C@H]3[C@@H]1CO[C@H]3c1ccc3c(c1)OCO3)OCO2 [Asarinin],99.6% and 99.4%,102,91.7,104,100,103,89.1,89.4
c1cc2c(cc1[C@H]1OC[C@H]3[C@@H]1CO[C@@H]3c1ccc3c(c1)OCO3)OCO2 [Sesamin (Fagarol)],92.3% and 97.8%,97.3,94.2,111,98.8,105,100,102
C[C@]12C=CC(=O)C=C1CC[C@@H]1[C@@H]2CC[C@@]2(C)[C@H]1CC[C@]2(C)O [Methandrostenolone],102% and 107%,102,103,105,103,110,115,104
N#CC(C#N)=Cc1ccc(O)c(O)c1 [AG 18 (Tyrphostin 23)],86.3% and 84.4%,80.7,78.4,79.8,81.5,86.5,78.8,82
CC(C)=CCC[C@](C)(O)[C@H]1CC[C@]2(C)[C@@H]1[C@H](O)C[C@@H]1[C@@]3(C)CC[C@H](O[C@@H]4O[C@H](CO)[C@@H](O)[C@H](O)[C@H]4O)C(C)(C)[C@@H]3CC[C@]12C [20S-Ginsenoside Rh2],98.1% and 92.1%,105,104,106,103,106,97.4,96.2
C=C(C)[C@H]1Cc2c(ccc3c2O[C@@H]2COc4cc(OC)c(OC)cc4[C@@H]2C3=O)O1 [Rotenone (Barbasco)],12.8% and 22.4%,23.4,5.86,10.5,15.6,3.2,9.69,13.8
COc1ccc(C(CN(C)C)C2(O)CCCCC2)cc1 (stereo not given) [Venlafaxine HCl],99.9%,98.7,95.8,99.7,96.9,98.6,99.8,107
CN1[C@@H]2C[C@@H](OC(=O)[C@H](CO)c3ccccc3)C[C@H]1[C@@H]1O[C@@H]12 [Scopolamine hydrobromide],97.1% and 95.9%,99.9,101,109,104,100,102,104
OC(CNc1ccccc1)Cn1c2ccc(Br)cc2c2cc(Br)ccc21 (stereo not given),74.2% and 72.5%,66.2,85.1,98.2,87.2,58.1,52.3,83.5
Nc1ncnc2c1ccn2[C@@H]1O[C@H](CO)[C@@H](O)[C@H]1O [Tubercidin],4.16% and 3.19%,3.9,1.78,1.63,0.87,1.22,0.61,0.99
CCOC(=O)Nc1ccc(NCc2ccc(F)cc2)cc1N [Retigabine],98.5%,97.3,93.7,110,102,105,98.5,110
